The list is not random: actives were taken first. Their share in the collection is about 1.7%.
GLP-1R agonist: activates the human GLP-1 receptor; Potency, µM (top dose mostly 45.6 µM), hits mostly activators; HEK293 GLP-1R CRE-luciferase, luminescence, 4-6 h; cells express a hypersensitive GLP-1R form; P43220; hit rate 0.007% among 380,000
Target sequence (P43220 whole entry, looked up): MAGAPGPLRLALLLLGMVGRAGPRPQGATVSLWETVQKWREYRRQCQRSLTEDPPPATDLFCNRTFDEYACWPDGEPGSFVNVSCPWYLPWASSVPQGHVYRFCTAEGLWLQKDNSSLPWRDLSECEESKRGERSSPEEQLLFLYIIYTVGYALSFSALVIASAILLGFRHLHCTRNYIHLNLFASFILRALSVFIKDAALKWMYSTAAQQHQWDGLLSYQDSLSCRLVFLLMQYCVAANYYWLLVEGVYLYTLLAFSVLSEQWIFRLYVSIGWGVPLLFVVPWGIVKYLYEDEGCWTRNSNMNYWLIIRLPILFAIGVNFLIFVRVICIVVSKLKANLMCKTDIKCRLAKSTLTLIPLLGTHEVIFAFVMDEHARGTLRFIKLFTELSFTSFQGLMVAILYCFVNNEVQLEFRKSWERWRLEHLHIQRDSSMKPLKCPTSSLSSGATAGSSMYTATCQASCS
HEK293 tox: cytotoxic in the GLP-1 receptor inverse agonist counter-screen; AID 624418; hit rate 0.13% among 410,000; Potency, µM (highest dose often 38.3 µM), hits mostly inhibitors; HEK293 cAMP-luciferase reporter cells, luminescence, 24 h;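 note: loss of luciferase light is scored as toxicity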
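MLSMR compounds, 24 hr on cells at 37 deg C/5% CO2; luminescence after luciferase reagent (12 min RT). Inhibition counted as the undesired cytotoxic outcome.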
GLP-1R inv ag: GLP-1 receptor (human) inverse agonism; P43220; HEK293 GLP-1R CRE-luciferase, luminescence, 24 h; GLP-1R form is constitutively active; Potency, µM (highest dose often 38.3 µM), hits mostly inhibitors; hit rate 1.6% among 410,000; AID 624417; note: nearly all actives have a fitted effect of over 55% in size
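Inverse agonism was detected as reduced cAMP-driven luciferase luminescence after 24 h compound treatment. The cells were HEK293 clones expressing constitutively active human GLP-1R with the reporter. Reporter-only and GPR119 cell lines served as counterscreen controls.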
PTHR1 ag: PTHR1 (human) receptor agonism | HEK293 GP2 PTHR1 cells, GloSensor cAMP luminescence, 1 h | Potency, µM (series often up to 115 µM), usual class: activators | Q03431 | hit rate 0.075% among 410,000; note: nearly all actives have a fitted effect of over 55% in size
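HEK-293-derived GP2 cells expressing PTHR1 and a GloSensor cAMP reporter, 3,000/well, plated overnight, given luciferin plus IBMX (each 0.5 mM as added) for 1 h at 37 °C, then compound for 1 h at 37 °C. Luminescence was read after 15 min at room temperature.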
RGS4 inhibitor: inhibitors of human regulator of G protein signaling 4 | P49798 | hit rate 0.039% among 390,000 | Transcreener GDP fluorescence polarization, RGS4-accelerated GTP hydrolysis | Potency, µM (series often up to 114 µM), most hits filed as inhibitors; note: nearly all actives have a fitted effect of over 75% in size
Target sequence (P49798 whole entry, looked up): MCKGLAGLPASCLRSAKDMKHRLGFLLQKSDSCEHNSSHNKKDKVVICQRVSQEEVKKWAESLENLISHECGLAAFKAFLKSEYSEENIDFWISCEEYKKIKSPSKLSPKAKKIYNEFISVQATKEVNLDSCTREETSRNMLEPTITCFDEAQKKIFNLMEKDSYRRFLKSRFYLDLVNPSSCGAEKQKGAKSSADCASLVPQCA
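MLSMR compounds (23 nl, pin-transferred) preincubated 10 min at room temperature with a 500nM (2x) first reagent, then RGS4 at 900nM (2x) plus Transcreener GDP mix added; fluorescence polarization (620/688 nm) read before and after 90 min at 30 °C.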
Of the large screens only hits and unclear results are named; the others gave an inactive call; ! = not active in a repeat. Calls come from the whole dose curve; as a rule, active = well fitted curve in the direction sought with a large enough effect; inconclusive = small, poorly fitted or top-dose-only effect, or another doubt; inactive = no such curve, though single readings can be large; an effect the other way counts as inactive or inconclusive.

Nc1c(C(=O)O)ccc2c1C(=O)c1ccccc1C2=O	HEK293 tox 10µM
Cc1ccccc1NC(NC(=O)c1cccs1)C(Cl)(Cl)Cl (stereo not given)	GLP-1R inv ag 7.9µM
CCOC(=O)c1sc2nc(OCc3cccnc3)cc(C)c2c1N	GLP-1R agonist inconclusive (no result: RGS4 inhibitor)
O=C(Nc1cc(Cl)cc(Cl)c1)c1cc(S(=O)(=O)NC2CCCC2)ccc1F	HEK293 tox inconclusive, GLP-1R inv ag inconclusive (no result: GLP-1R agonist)
COc1ccccc1C1c2ccc3ccccc3c2Oc2ncn(CCN(C)C)c(=N)c21 (stereo not given)	HEK293 tox inconclusive, GLP-1R inv ag 2.8µM
CNc1ccccc1C(C)(C)c1cc(C)[nH]n1	GLP-1R inv ag inconclusive, RGS4 inhibitor inconclusive
Cc1cccc2nc3ccccc3cc12	none
O=C(NCCc1ccc(Cl)cc1)C1CCCN(S(=O)(=O)N2CCCCCC2)C1 (stereo not given)	GLP-1R inv ag 5.6µM
CCCn1c(SCc2nc(-c3ccccc3OCC)no2)nnc1-c1ccc(Cl)cc1	GLP-1R inv ag 10µM (no result: GLP-1R agonist)
Cc1ccc(NS(=O)(=O)c2cc(NC(=O)c3ccc4c(c3)NC(=O)CS4)ccc2Cl)c(C)c1	HEK293 tox inconclusive, GLP-1R inv ag 2.51µM
CCCCN1CC(COCc2ccccc2)Oc2cccc(OCc3ccc(OC)cc3)c2S1(=O)=O (stereo not given)	GLP-1R inv ag inconclusive (no result: RGS4 inhibitor)
Cc1ccc(C(=O)N2CC(C)SC2=Nc2cccc(S(=O)(=O)N(C)C)c2)cc1 (stereo not given)	GLP-1R inv ag inconclusive
CCc1c(C#N)c(SCCC(=O)Nc2ccc(C)cc2)nc2c1C(=O)CC(C)(C)C2	GLP-1R inv ag 2.8µM
CCOc1cc(/C=C/C(=O)c2ccc(O)cc2)ccc1OCC(=O)N(C)C	HEK293 tox inconclusive, GLP-1R inv ag inconclusive
O=C(COc1ccc(F)cc1)Nc1ccc2nc(SCC(=O)N3CCc4ccccc43)sc2c1	none (no result: GLP-1R agonist)
COc1ccc(Cn2c(CNC(=O)c3ccc(N(C)C)cc3)nc3cccnc32)cc1	none (no result: GLP-1R agonist)
CS(=O)(=O)Nc1cccc(NC(=O)C2Cc3c(-c4ccccc4)ccnc3O2)c1 (stereo not given)	GLP-1R inv ag 0.89µM (no result: RGS4 inhibitor)
N#CC(C#N)=C(N)CSc1cccc[n+]1[O-]	HEK293 tox 4.5µM, GLP-1R inv ag inconclusive
CCOc1cc(CNCc2ccccc2)ccc1OCc1ccc(Cl)cc1	HEK293 tox inconclusive, GLP-1R inv ag 11µM
Cc1ccc(/C=C/c2nc3ccccc3n2S(=O)(=O)c2cccc(Cl)c2)cc1	GLP-1R inv ag inconclusive (no result: GLP-1R agonist)
CCOC(=O)c1cc(-c2cccs2)nc2c1c(C)nn2-c1ccccn1	HEK293 tox 3.55µM, GLP-1R inv ag inconclusive
COc1ccc([C@@H]2[C@@H]3C(=O)N(C(C)(C)C)C(=O)[C@@H]3[C@]3(Cc4ccc(Cl)cc4)C(=O)N(c4ccc(Br)cc4)C(=O)N23)cc1	GLP-1R inv ag 10µM
COc1ccc(S(=O)(=O)N2CCCCC2)cc1NCC(=O)Nc1ccc(C)cc1	GLP-1R inv ag 8.9µM
CCOc1cc(CNCCO)cc(Br)c1OCc1ccccc1	GLP-1R inv ag 6.3µM
COc1ccc(C2c3ccc4ccccc4c3Oc3ncn(CCCN(C)C)c(=N)c32)cc1 (stereo not given)	HEK293 tox inconclusive, GLP-1R inv ag 4.5µM
O=C(CNC(=O)OCc1ccccc1)NCC(=O)NC(Cc1c[nH]c2ccccc12)C(=O)O (stereo not given)	none (no result: RGS4 inhibitor)
Cc1ccc(OCc2nnc(SCC(=O)C(C)(C)C)n2Cc2ccco2)cc1	GLP-1R inv ag 2µM, RGS4 inhibitor inconclusive
COc1ccccc1CN(C)C(=O)COC(=O)c1c(C)noc1C	none
COc1ccc(CNn2c(-c3cccs3)nc3ccccc3c2=O)cc1OC	GLP-1R inv ag 10µM, RGS4 inhibitor inconclusive
O=C(Nc1nnc(Cc2ccccc2)s1)C1CCN(C(=O)c2cccs2)CC1	none (no result: GLP-1R agonist, HEK293 tox, GLP-1R inv ag, PTHR1 ag)
Cc1nn(-c2ccccn2)c2nc(-c3cccs3)cc(C(=O)NCc3ccco3)c12	GLP-1R inv ag inconclusive
Cc1ccc(S(=O)(=O)N(C)c2cc(S(=O)(=O)N3CCOCC3)c(C)cc2C)cc1	none
CCN(CC(=O)Nc1ccc(NC(C)=O)cc1)C(=O)COc1ccc(C(=O)c2ccccc2)cc1	none
CC(=O)c1ccc(OC2(C)CCN(CCOc3ccc(C)cc3)C2)cc1 (stereo not given)	none (no result: RGS4 inhibitor)
O=C(/C=C/c1ccc2c(c1)OCO2)Nc1cccnc1	GLP-1R inv ag 10µM
CC(=O)n1cc(N(C(=O)CCl)c2ccc(Cl)cc2)c2ccccc21	HEK293 tox inconclusive, GLP-1R inv ag 11µM
Cc1ccc(Cl)cc1N1CCN(C(=O)C2CCN(c3nnc(-n4cccc4)s3)CC2)CC1	GLP-1R inv ag 3.5µM
Cc1cc(C)cc(OCC(O)CN2CCN(Cc3ccc4c(c3)OCO4)CC2)c1 (stereo not given)	GLP-1R inv ag 2.2µM
COC(=O)c1ccc(C2c3c(oc4ccccc4c3=O)C(=O)N2c2nc(C)c(C(=O)OC)s2)cc1 (stereo not given)	none (no result: GLP-1R agonist)
CCOC(=O)c1cnc(-n2nc(C)cc2C)nc1NC(C)c1ccccc1 (stereo not given)	HEK293 tox inconclusive, GLP-1R inv ag 2.5µM
Cc1ccc2nc(-c3ccc(O)cc3)oc2c1	none
O=C(N/N=C/c1ccccc1[N+](=O)[O-])c1ccc2c(c1)OCCO2	none
CCOC(=O)C1=CNS(=O)(=O)NC1c1ccc(C#N)cc1 (stereo not given)	none
O=C(Cn1cnc([N+](=O)[O-])c1)Nc1cc(Oc2ccc(Cl)cc2Cl)cc([N+](=O)[O-])c1	HEK293 tox inconclusive, GLP-1R inv ag 5.62µM
O=C(CN1C(=O)c2ccccc2S1(=O)=O)c1ccc(OC(F)F)cc1	GLP-1R inv ag inconclusive
COc1ccc(CC(=O)NCc2nn(-c3ccccc3)nc2C)cc1OC	none
Cc1c(Br)c([N+](=O)[O-])nn1CC(=O)N1CCc2ccccc21	none
C#CC1(OC(C)=O)CCC2C3CCC4=CC(OC(C)=O)CCC4C3CCC21C (stereo not given)	none (no result: HEK293 tox, GLP-1R inv ag, PTHR1 ag, RGS4 inhibitor)
CC1CC(C)CN(S(=O)(=O)N2CCCC(C(=O)NCc3ccccc3Cl)C2)C1 (stereo not given)	GLP-1R inv ag inconclusive
CCCCCCCC(=O)CC[C@H]1[C@@H](C/C=C/CCCC(=O)OC(C)C)[C@@H](O)C[C@H]1O	none (no result: HEK293 tox, GLP-1R inv ag, PTHR1 ag, RGS4 inhibitor)
Cc1[nH]ccc2cc3nc4ccccc4c3cc12	GLP-1R inv ag 10µM (no result: RGS4 inhibitor)
Cc1nn(Cc2ccc(Cl)c(Cl)c2)c(C)c1NC(=O)c1cc(CC(C)C)on1	GLP-1R inv ag 3.2µM
Cc1ccc2c(c1)C(c1ccccc1)N(C(=O)c1ccc(Br)o1)CC(=O)N2 (stereo not given)	GLP-1R inv ag inconclusive
Cc1ccc(N2CCN(C(=O)Cn3ncc4c([nH]c5ccc(C)cc54)c3=O)CC2)c(C)c1	none (no result: GLP-1R agonist)
O=c1[nH]c(C2CCN(S(=O)(=O)c3ccc4c(c3)OCCO4)CC2)nc2c1nnn2Cc1cccc(F)c1	none
NS(=O)(=O)c1ccc(NC(=S)NCc2ccc(Cl)cc2)cc1	GLP-1R inv ag 4µM, PTHR1 ag inconclusive, RGS4 inhibitor inconclusive
CCc1ccc(CNC(=O)CN2C(=O)c3cccnc3Oc3ccc(C)cc32)cc1	none (no result: GLP-1R agonist)
Clc1ccc(Cn2c(/C=C/c3ccco3)nc3ccccc32)cc1	GLP-1R inv ag inconclusive, RGS4 inhibitor inconclusive
CCN1C(=O)c2ccccc2S(=O)(=O)c2ccc(C(=O)NCc3ccc(F)cc3)cc21	GLP-1R inv ag inconclusive
CCCOc1ccccc1NC(=O)/C=C/c1ccc(OC)c(S(=O)(=O)N2CCOCC2)c1	none (no result: RGS4 inhibitor)
